According to PubChem BioAssay (NCI):
Compounds without any hit were thinned out: in the full panel of roughly 79,000, 15% have a hit. Values without a mark were called inactive. The source made the active and inactive calls. No stated cut-off is given here; in the data, active means growth inhibition above about 70%; inactive means the rest. Where a SMILES comes first, the peptide text is derived from it. The star is where a group is joined. Cbz = O=C(OCc1ccccc1)*

Legend:
[1] = NCI Yeast Anticancer Drug Screen. Data for the rad50 strain (AID 155);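 further: 0% = growth of vehicle-only cultures of the same strain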; conditions: S. cerevisiae rad50 strain growth inhibition, hits give high values
How it was run: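 Yeast carrying a defined DNA repair defect were exposed to test compounds, and growth was compared with vehicle-treated controls to give percent inhibition.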

[2] = NCI Yeast Anticancer Drug Screen. Data for the mec2-1 strain (AID 157); conditions: S. cerevisiae mec2-1 strain, hits give high values
How it was run: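 Cells of the genetically defined mec2-1 yeast strain are incubated with test compound. Inhibition of growth is calculated against vehicle-treated controls.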

[3] = NCI Yeast Anticancer Drug Screen. Data for the sgs1 mgt1 strain (AID 161);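 further: 0% = growth of cultures given vehicle only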; conditions: S. cerevisiae sgs1 mgt1 strain, hits give high values
How it was run: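 Inhibition of yeast growth, normalised to vehicle-treated controls, is reported for a strain bearing genetic alterations in DNA damage repair.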

[4] = NCI Yeast Anticancer Drug Screen. Data for the cln2 rad14 strain (AID 165);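 further: 0% = growth equal to vehicle treated cultures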; conditions: S. cerevisiae cln2 rad14 strain, hits give high values
How it was run: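 The screen exposed genetically defined yeast (cln2 rad14) to test compounds and scored growth inhibition relative to vehicle-treated controls.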

[5] = NCI Yeast Anticancer Drug Screen. Data for the bub3 strain (AID 167); conditions: S. cerevisiae bub3 mutant strain, hits give high values
How it was run: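 Compounds were applied to a genetically altered yeast strain carrying a cell-cycle control defect. Growth inhibition was scored against vehicle-treated controls.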

[6] = NCI Yeast Anticancer Drug Screen. Data for the mlh1 rad18 strain (AID 175); conditions: S. cerevisiae mlh1 rad18 strain growth inhibition, hits give high values
How it was run: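 Compound-treated yeast growth, normalised to vehicle controls. Strain bears defined DNA repair mutations.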

[7] = at 5.0 µM (retest, dose inferred, filed as 0.5)
[8] = at 50.0 µM (retest, dose inferred, filed as 5.0)

Structure (SMILES)	growth inhibition [1, 7]	growth inhibition [1, 8]	growth inhibition ([1]; at 50.0 µM)	growth inhibition [2, 7]	growth inhibition [2, 8]	growth inhibition ([2]; at 50.0 µM)	growth inhibition [3, 7]	growth inhibition [3, 8]	growth inhibition ([3]; at 50.0 µM)	growth inhibition [4, 7]	growth inhibition [4, 8]	growth inhibition ([4]; at 50.0 µM)	growth inhibition [5, 7]	growth inhibition [5, 8]	growth inhibition ([5]; at 50.0 µM)	growth inhibition [6, 7]	growth inhibition [6, 8]	growth inhibition ([6]; at 50.0 µM)
O=C(c1ccccc1)N(c1ccccc1)c1ccc2ccccc2c1	-3%	16%	5.8%	-3%	21%	-6.1%	-5%	77% (active)	12%	-35%	30%	12.3%	13%	67%	21.8%	-12%	67%	-1.8%
COc1cc(C2C(C(=O)Nc3ccc(Cl)c(Cl)c3)=C(C)NC(C)=C2C(=O)Nc2ccc(Cl)c(Cl)c2)ccc1O	19%	19%	91% (active)	-4%	-4%	90.6% (active)	2%	2%	88.7% (active)	7%	7%	88.8% (active)	13%	13%	91.2% (active)	8%	8%	89.5% (active)
Cc1cccc2nc3nc(Cl)c(Cl)nc3n12	4%	76% (active)	75.7% (active)	17%	82% (active)	50.1%	13%	91% (active)	64.5%	7%	54%	51.5%	8%	36%	51.4%	26%	95% (active)	90.8% (active)
CCOC(=O)CNC(=O)CNC(=O)CNC(=O)OCc1ccccc1 (Cbz-Gly-Gly-Gly-OEt)	-9%	-3%	7.6%	-11%	-3%	-0.7%	-7%	4%	-12.2%	-62%	-4%	38.5%	-7%	42%	13.8%	1%	-13%	14.2%
CN(C)C=Nc1c2ccccc2nc2ccccc12	21%	83% (active)	71.1% (active)	23%	80% (active)	57.1%	11%	65%	68.7%	37%	60%	55.7%	5%	71% (active)	75% (active)	-8%	84% (active)	76.3% (active)
Oc1cc(Cl)cc2c1-c1ccc(Cl)cc1C2O (configuration not stated)	9%	97% (active)	95.2% (active)	6%	98% (active)	91.2% (active)	-4%	97% (active)	96.3% (active)	28%	97% (active)	81.8% (active)	31%	97% (active)	93.8% (active)	20%	98% (active)	95.5% (active)
C/C(C=C(C#N)C#N)=C\c1ccc([N+](=O)[O-])cc1	-9%	67%	78.2% (active)	-16%	67%	70.4% (active)	-1%	40%	64.8%	36%	60%	55.5%	15%	81% (active)	64.8%	-3%	89% (active)	67.3%
CN(C)[C@@H]1C(=O)C(C(=O)NCNc2nc3n[nH]nc3c(=O)[nH]2)=C(O)[C@@]2(O)C(=O)C3=C(O)c4c(O)cccc4[C@@](C)(O)[C@H]3C[C@@H]12	-1%	9%	-5.65%	-4%	6%	11.2%	-7%	3%	-7%	1%	-8%	11.6%	7%	14%	-10.6%	1%	4%	-4.9%
CC(C)(C)C(=O)CC(=O)C(F)(F)C(F)(F)C(F)(F)F.CC(C)(C)C(=O)CC(=O)C(F)(F)C(F)(F)C(F)(F)F.CC(C)(C)C(=O)CC(=O)C(F)(F)C(F)(F)C(F)(F)F.[Gd]	-7%	79% (active)	89.3% (active)	-9%	85% (active)	91.4% (active)	3%	82% (active)	90.7% (active)	9%	87% (active)	82.7% (active)	-17%	96% (active)	89.2% (active)	-7%	93% (active)	88.8% (active)
Cc1cc(C2CCCCC2)n(O)c(=O)c1	98% (active)	99% (active)	98.8% (active)	98% (active)	99% (active)	99.2% (active)	98% (active)	99% (active)	99.5% (active)	96% (active)	98% (active)	99.3% (active)	96% (active)	99% (active)	98.7% (active)	98% (active)	99% (active)	99.3% (active)
CS(=O)(=O)N\N=C1/C=C\C(=N/NS(C)(=O)=O)CCc2ccc(cc2)CC1	-1%	77% (active)	86.3% (active)	7%	96% (active)	88.8% (active)	-34%	92% (active)	93.3% (active)	-1%	19%	39.6%	-4%	92% (active)	90% (active)	5%	95% (active)	94.5% (active)
Clc1ccc(/C=N/Nc2c3ccccc3nc3ccccc23)c(Cl)c1	-6%	84% (active)	86.4% (active)	-11%	87% (active)	46%	-5%	83% (active)	87.8% (active)	-47%	64%	28.5%	-12%	92% (active)	60.4%	0%	87% (active)	85.4% (active)
N#CC(C(=O)C(=O)NC1C2CC3CC(C2)CC1C3)c1c(Cl)cccc1Cl (configuration not stated)	1%	7%	31.7%	-4%	-32%	19.8%	-1%	3%	21.2%	3%	5%	28.6%	-1%	5%	0.45%	-1%	5%	30.6%
O/N=C(/Cc1ccccc1)c1ccc2c(c1)OCO2	-4%	6%	-9.8%	-14%	-11%	4.9%	-18%	3%	-2.4%	-6%	17%	8.6%	6%	29%	15.1%	-19%	10%	2.95%
O=[N+]([O-])c1c(Cl)c(Cl)c(O)c(Cl)c1Cl	55%	80% (active)	76.5% (active)	44%	83% (active)	78.7% (active)	75% (active)	87% (active)	90% (active)	31%	64%	30.9%	55%	75% (active)	78.2% (active)	32%	89% (active)	70.8% (active)
O/N=C1/CCCC/C1=C\c1ccc(Cl)c(Cl)c1	5%	99% (active)	98.8% (active)	1%	99% (active)	99.3% (active)	28%	100% (active)	99.2% (active)	-6%	99% (active)	99.2% (active)	-3%	99% (active)	99.3% (active)	11%	96% (active)	99.1% (active)
O=C(CN1CCCCC1)c1ccc(/C=C/c2ccc(Cl)cc2)cc1	7%	98% (active)	98.6% (active)	4%	99% (active)	98.4% (active)	12%	98% (active)	97.1% (active)	-20%	75% (active)	97.5% (active)	-13%	99% (active)	96.8% (active)	21%	99% (active)	98.1% (active)
S=c1nc(C(c2ccccc2)c2ccccc2)[nH][nH]1	-2%	1%	29.1%	-1%	7%	1.7%	10%	13%	40.4%	0%	-2%	28.1%	1%	27%	11.6%	-3%	3%	65.5%
O=C(O)c1ccc(C(=O)c2ccccc2C(=O)O)cc1	-3%	-4%	99.3% (active)	-5%	-2%	99.7% (active)	-1%	-1%	99.4% (active)	-2%	-7%	98.5% (active)	0%	-1%	99.7% (active)	1%	0%	99.3% (active)
